pPAFAH inh: pPAFAH enzyme inhibitors, primary screen, biochemical, fluorescence polarization, human | Platelet-activating factor acetylhydrolase (Homo sapiens), Q13093 | actives 1.5% (n = 330,000) | inhibition, % at 3.39 µM | AID 463082, 2010 | recombinant pPAFAH, FP-rhodamine probe fluorescence polarization;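 active = inhibition above the mean inhibition across the screen plus 3 SD, cut at about 25% in these data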;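 also: inhibitors block binding of the rhodamine activity-based probe so polarization drops; 0% = enzyme with DMSO and 100% = wells lacking pPAFAH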
Target sequence (Q13093 whole entry, looked up): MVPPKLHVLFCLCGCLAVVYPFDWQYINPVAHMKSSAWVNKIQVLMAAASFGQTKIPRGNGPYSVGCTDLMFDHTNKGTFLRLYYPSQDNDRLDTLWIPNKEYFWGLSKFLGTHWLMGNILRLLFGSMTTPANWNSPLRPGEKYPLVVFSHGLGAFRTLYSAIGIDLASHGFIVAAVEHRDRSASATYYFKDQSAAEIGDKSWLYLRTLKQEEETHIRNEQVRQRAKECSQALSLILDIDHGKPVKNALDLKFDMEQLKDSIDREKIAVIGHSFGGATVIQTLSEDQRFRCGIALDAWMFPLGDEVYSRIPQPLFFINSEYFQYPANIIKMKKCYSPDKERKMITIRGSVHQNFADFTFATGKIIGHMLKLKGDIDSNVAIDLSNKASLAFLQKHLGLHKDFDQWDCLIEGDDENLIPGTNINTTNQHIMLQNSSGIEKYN
PAFAH1B3 inh: PAFAH1B3 enzyme inhibitors, primary screen, biochemical, fluorescence polarization, human. AID 492972, 2010. actives 0.28% (n = 340,000). inhibition, % at 3.39 µM. recombinant PAFAH1B3, FP-rhodamine probe;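 active = inhibition above the screen-wide average of all tested compounds plus 3 SD, cut at about 25% in these data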;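 also: 0% = enzyme with DMSO only and 100% = wells lacking PAFAH1B3 protein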
PME-1 primary: PME-1 inhibitors via competitive probe labeling, primary screen, biochemical, fluorescence polarization, FP-Rh probe, HTS. inhibition, % at 5.9 µM. AID 2130, 2009. recombinant PME-1. actives 0.53% (n = 320,000);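 active = inhibition above the campaign mean of all compounds plus 3 SD, cut at about 26% in these data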;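 also: competitive labeling of PME-1 active site by serine hydrolase directed probe; 0% = PME-1 with DMSO and 100% = wells lacking PME-1 enzyme; inhibitors block probe labeling so polarization falls and inhibition rises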
PAFAH1B2 FP inh: PAFAH1B2 enzyme inhibitors, primary screen, biochemical, fluorescence polarization, human. recombinant PAFAH1B2, FP-rhodamine activity probe. inhibition, % at 3.39 µM. actives 1.2% (n = 340,000). AID 492953, 2010;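 active = inhibition above the mean of all tested compounds plus 3 SD, cut at about 24% in these data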;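 also: 0% = enzyme with DMSO and 100% = wells lacking PAFAH1B2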
Target sequence (P68402 whole entry, looked up): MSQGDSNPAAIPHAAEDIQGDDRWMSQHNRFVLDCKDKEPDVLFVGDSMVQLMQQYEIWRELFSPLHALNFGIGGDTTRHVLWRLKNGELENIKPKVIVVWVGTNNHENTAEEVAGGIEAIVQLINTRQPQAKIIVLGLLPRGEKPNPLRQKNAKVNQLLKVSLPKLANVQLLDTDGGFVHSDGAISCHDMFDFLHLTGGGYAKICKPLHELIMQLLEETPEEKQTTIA
PAFAH2 inh: PAFAH2 enzyme inhibitors, primary screen, biochemical, fluorescence polarization, human; Platelet-activating factor acetylhydrolase 2, cytoplasmic (Homo sapiens), Q99487; recombinant PAFAH2, FP-rhodamine activity probe; inhibition, % at 3.39 µM; actives 0.99% (n = 340,000); AID 492956, 2010;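 active = inhibition above the mean over all tested compounds plus 3 SD, cut at about 30% in these data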;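 also: inhibitors block probe labeling of enzyme so polarization drops; 0% = enzyme with DMSO and 100% = wells lacking PAFAH2 protein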
Fam108B inh: mouse Fam108B serine hydrolase inhibitors, primary screen, counter-screen for RBBP9 inhibitor project, biochemical, fluorescence polarization. recombinant Fam108B, FP-Rh probe fluorescence polarization. inhibition, % at 9.51 µM. actives 0.33% (n = 300,000). AID 1947, 2009;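 active = inhibition above the screen mean inhibition plus 3 SD, computed separately per campaign, cut at about 18% in these data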;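 also: inhibitors lower polarization as less probe binds the enzyme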
Active calls of the source: *; nt = not tested or not shown. Most compounds without a hit are left out; they make up all but 2.8% or so of the library.

SMILES	pPAFAH inh	PAFAH1B3 inh	PME-1 primary	PAFAH1B2 FP inh	PAFAH2 inh	Fam108B inh
CC(CNC(=O)CN1C(=O)NC2(CCOc3ccccc32)C1=O)c1ccccc1 (centres undefined)	-3.8	4.2	-0.2	28.2*	-5.6	nt
CSc1ccccc1OCc1cc(C(=O)N2CCC(Oc3cccnc3)CC2)no1	-5.6	6.3	5.5	6.0	6.8	-3.5
CCOc1ccccc1C(=O)N[C@H](C(=O)OCC(=O)Nc1nnc(-c2ccccc2)o1)C(C)C	nt	7.0	nt	3.8	13.5	nt
O=C(C[C@@H]1C/C=C\CC[C@@H](Cc2ccc(F)cc2)C(=O)OC[C@@H]2CCCN2C1=O)N[C@H](CO)Cc1ccccc1	-4.0	-1.0	nt	8.9	4.4	nt
O=C(O)COc1ccccc1/C=N/NC(=O)CSc1nnc(SCc2ccc(Cl)cc2)s1	26.5*	3.5	10.6	43.0*	5.7	-5.4
Cc1ccc(N(CC(=O)NCc2ccc(F)cc2)S(=O)(=O)c2c(C)n[nH]c2C)cc1	2.6	12.3	-3.7	4.4	-2.5	-0.8
CCOc1ncccc1C(=O)OCC(=O)Nc1c(C)cccc1C	12.8	0.4	1.7	1.7	18.5	2.8
c1ccc2c(-c3ccc(OCCN4CCCCC4)cc3)c(-c3ccsc3)sc2c1	2.1	3.3	nt	0.9	-2.9	nt
Cc1ccc(/C=C2/SC(=O)NC2=S)o1	nt	45.2*	nt	26.1*	59.8*	nt
CCc1ccccc1-n1ncc(C(=O)Nc2ccccc2OC)c1C	5.8	7.8	1.5	-1.9	-4.8	0.1
COc1ccccc1C(=O)NCCCn1cc(Br)c(C)n1	-0.6	2.8	0.2	3.4	14.7	-1.7
CCC(CO)Nc1nc2ccc(Cl)cc2c2ccccc12 (centres undefined)	27.3*	6.3	11.1	0.6	13.1	0.7
COc1cc(NC(=O)Nc2ccc(Cl)c(Cl)c2)c(C(=O)O)cc1OC	30.0*	4.4	18.1	24.7*	13.5	4.6
CCOC(=O)Nc1ccc(N2CCOCC2)c(S(=O)(=O)Nc2ccc(Cl)cc2)c1	2.5	nt	nt	nt	nt	nt
Cc1ccc(C(=O)NC(C)c2ccc(-n3ccnc3)cc2)o1 (centres undefined)	-1.0	4.0	-1.1	3.4	8.3	-1.4
COC(=O)Nc1ccccc1C(=O)N1CCC(O)(c2ccc(Cl)cc2)CC1	-0.4	-1.4	17.1	-1.5	-0.6	0.6
COc1ccc(-c2csc3nc(-c4ccc(C)cc4)oc(=O)c23)cc1OC	7.9	10.7	10.1	2.6	6.9	-0.8
CCN(CC)c1ccc(N=C2C(=O)Nc3ccccc32)cc1	28.6*	4.0	-5.9	0.2	5.2	-0.6
O=c1c2cc(-c3ccccc3)sc2ncn1/N=C/c1ccco1	25.9*	-1.9	0.3	3.8	7.5	-1.4
COc1ccc(NC(=O)C23CC4CC(CC(Cl)(C4)C2)C3)cc1S(=O)(=O)N1CCOCC1	6.7	6.7	nt	27.0*	1.5	nt
Cn1ncc([N+](=O)[O-])c1C(=O)N1CCCCCC1	nt	6.3	nt	-1.4	-2.2	nt
N[C@@H](Cc1c[nH]c2ccc(O)cc12)C(=O)O	10.1	-5.2	0.6	-0.7	-1.4	3.6
CC(=O)N1c2ccccc2Oc2cc3ccccc3cc21	20.0	-1.1	3.6	-3.8	9.1	4.0
CC(C(=O)N(C)C1CCS(=O)(=O)C1)N1C(=O)/C(=C/c2ccc(F)cc2)SC1=S (centres undefined)	-6.2	1.2	-8.8	3.1	5.3	5.8
CCOc1ccc(NC(=O)CN(C)C(=O)CN2C(=O)NC3(CCCC3)C2=O)cc1OCC	25.7*	10.8	-4.5	-1.4	1.8	-3.3
SMILES	pPAFAH inh	PAFAH1B3 inh	PME-1 primary	PAFAH1B2 FP inh	PAFAH2 inh	Fam108B inh
O=C(COC(=O)c1ccc2c(c1)S(=O)(=O)c1ccccc1C2=O)NC1CC1	29.9*	2.8	2.4	2.3	-3.3	4.1
COc1ccc(NC(=O)N(C)C[C@H]2Oc3c(NS(=O)(=O)c4cccs4)cccc3C(=O)N([C@@H](C)CO)C[C@@H]2C)cc1	6.6	-8.0	nt	-0.8	-3.1	nt
Cc1ccc(NC(=O)c2cccc3ccccc23)cc1	0.5	-0.9	-7.5	3.4	8.8	3.0
CCC1(C)CC(c2csc(N)n2)CCO1 (centres undefined)	1.0	2.3	-8.8	1.4	-7.1	-3.8
COc1ccccc1CNC(=O)CCS(=O)(=O)Cc1ccc(C)cc1	18.4	5.5	-0.6	5.6	-0.8	3.9
CC(=O)Oc1cc(O)c2c(=O)c(OC(C)=O)c(-c3ccc(OC(C)=O)c(OC(C)=O)c3)oc2c1	30.6*	47.1*	14.3	22.3	37.5*	-2.4
Oc1[nH]c2ccccc2c1N=Nc1ncnc2c1oc1ccccc12	7.7	nt	29.6*	nt	nt	3.9
Cc1ccccc1NS(=O)(=O)c1ccc(C2CNC(=O)C2)cc1 (centres undefined)	33.4*	3.8	4.5	4.2	-1.3	1.7
COC(=O)Cc1csc(Nc2ccc(F)c(Cl)c2)n1	25.0*	11.4	0.9	2.1	4.6	-2.3
CCCCc1cc(=O)oc2cc(C)cc(OCC(=O)NC(Cc3ccc(Cl)cc3)C(=O)O)c12 (centres undefined)	6.3	4.1	1.3	30.1*	-0.7	1.9
Clc1ccccc1OCCCCn1ccnc1	-2.8	-1.7	-2.4	0.7	8.0	-5.4
Nc1c(N2CCOCC2)cc(Cl)c2nonc12	4.7	0.9	-0.7	-2.0	-2.4	0.4
Cc1c(NS(=O)(=O)c2cc(C(=O)NCc3cccc(Cl)c3)ccc2Cl)c(=O)n(-c2ccccc2)n1C	nt	3.5	nt	2.5	-4.0	nt
CCOC(=O)C(CSCC(=O)c1ccc(Cl)cc1)NC(=O)OC(C)(C)C (centres undefined)	5.1	-0.8	-1.3	15.9	1.9	3.7
O=C(NCC1CCCC(CNC(=O)Nc2ccc(Cl)cn2)C1)Nc1ccc(Cl)cn1 (centres undefined)	1.6	-1.6	-11.4	26.3*	20.5	-7.3
CN(C(=O)COC(=O)C12CC3CC(CC(Cl)(C3)C1)C2)C1(C#N)CCCCC1	-3.8	5.0	-2.0	24.3*	5.6	nt
O=C(COC(=O)C1(c2ccc(F)cc2)CCCC1)N1CCc2ccccc21	-5.9	6.2	-5.4	27.7*	-1.5	0.6
Cc1ccc(NS(=O)(=O)c2ccc3c(c2)N(C)CCO3)cc1	28.1*	-0.9	16.3	10.9	3.6	-3.2
CC(C)(C)c1cc(C(=O)N/N=C/c2cc3c(cc2Br)OCO3)n[nH]1	1.4	7.5	-14.1	5.1	-4.9	3.2
CCc1cc(/C(Cc2ccccn2)=N\O)c(O)cc1O	7.8	20.8	9.9	12.7	14.2	9.6
